Measurements published in PubChem BioAssay (EPA / NIEHS).
“And” between values parts separate entries of the source, which are not always exact repeats. Equal entries are not always repeated. Inconclusive results are not listed. Some structures have more than one record in an assay (separate samples or runs), and their calls can disagree. The source made the active and inactive calls. Rule for the calls, unless noted: active = hit-call score of the fitted dose curve at least 0.9, where 1 is the maximum; inconclusive = response in the unintended direction; inactive = score below 0.9.

Key:
[1] = system: frog Androgen Receptor (AR), gene 399456; assay: ATG_frAR_XSP2: Attagene TRANS-FACTORIAL Multi-Species (XSP2) HepG2 Assay for frog Androgen Receptor (AR) (AID 2283824);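 note: actives raise reporter signal above DMSO so AC50 reflects agonist-like induction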
Summary of the method: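 HepG2 cells transiently transfected with GAL4-UAS reporter units and frog (Xenopus laevis) AR-Gal4 chimera; reporter mRNA measured 24 h after dosing by RT-PCR and capillary electrophoresis. Gain of signal fitted relative to DMSO baseline.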

[2] = system: frog Estrogen Receptor (ER2), gene 100174814; assay: ATG_frER2_XSP2: Attagene TRANS-FACTORIAL Multi-Species (XSP2) HepG2 Assay for frog Estrogen Receptor (ER2) (AID 2283828)
Summary of the method: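 HepG2 cells transiently transfected with multiplexed GAL4-UAS reporter units expressing chimeric frog ER2–Gal4 protein; reporter mRNA measured 24 h after chemical dosing by RT-PCR, fluorescent labeling and capillary electrophoresis. Gain-of-signal fitted relative to DMSO baseline.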

[3] = molecular target: Peroxisome proliferator-activated receptor gamma (Homo sapiens) (UniProt P37231); assay: ATG_hPPARg_XSP2: Attagene TRANS-FACTORIAL Multi-Species (XSP2) HepG2 Assay for human Peroxisome Proliferator-activated Receptor gamma (PPARg) (AID 2283829);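 note: actives raise reporter mRNA above DMSO so AC50 reflects PPARg activation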
Summary of the method: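 After transfecting HepG2 with GAL4-UAS reporter constructs, cells are dosed for 24 h; total RNA is reverse-transcribed, PCR-amplified, FAM-labeled, HpaI-digested and resolved by capillary electrophoresis. Activity is measured as mRNA induction relative to DMSO.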

[4] = molecular target: mouse Peroxisome Proliferator-activated Receptor gamma (PPARg), Pparg (gene 19016) (UniProt P37238); assay: ATG_mPPARg_XSP2: Attagene TRANS-FACTORIAL Multi-Species (XSP2) HepG2 Assay for mouse Peroxisome Proliferator-activated Receptor gamma (PPARg) (AID 2283830);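 note: hits are gains in reporter mRNA above DMSO so AC50 marks activation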
Procedure: (§1) ATG_XSP2_multi-species_TRANS is a cell-based, multiplexed assay created by modifying the existing Attagene TRANS-FACTORIAL system to include a panel of nuclear receptors from some or all the following species: human (Homo sapiens), mouse (Mus musculus), frog (Xenopus laevis), zebrafish (Danio rerio), chicken (Gallus gallus), and turtle (Chrysemys picta). The […] format uses HepG2, a human liver cell line, with measurements taken at 24 hours after chemical dosing in a 24-well plate. Xsp2 included 3 nM 6-alpha-fluorotestosterone and 1.5 nM norgestrel to stimulate the androgen receptor.ATG_mPPARg_XSP2 is one of 29 assay components measured or calculated from the ATG_XSP2_multi-species_TRANS assay. It is designed to make measurements of mRNA induction, a form of inducible reporter, as detected with fluorescence intensity signals by Reverse transcription polymerase chain reaction (RT-PCR) and Capillary electrophoresis technology.The assay endpoint ATG_mPPARg_XSP2 was analyzed in the positive analysis fitting direction relative to DMSO as the negative control and baseline of activity. Using a type of inducible reporter, measures of mRNA for gain-of-signal activity can be used to understand the reporter gene at the transcription factor-level as they relate to the gene PPARg. Furthermore, this assay endpoint can be referred to as a primary readout, because this assay has produced multiple assay endpoints where this one serves a reporter gene function. To generalize the intended target to other relatable targets, this assay endpoint is annotated to the nuclear receptor intended target family, where the subfamily is non-steroidal.
(§2) Human liver HepG2 cells are transiently transfected with multiple reporter transcription units (MRTUs) in 6-well plates using FuGene 6 reagent (Roche; 3 ml FuGene/1 mg DNA). The MRTU constructs are regulated by a cis-regulating element (promoter). […] A major difference between the CIS and TRANS system is that in CIS activities of endogenous TFs are measured, whereas the TRANS assay evaluates changes in activities of exogenous, chimeric NR-Gal4 proteins. […] At the end of 24 hour incubation, total RNA was isolated using TriZol reagent (Invitrogen). The isolated RNA is then reverse-transcribed using oligo(dT) primer and Mo-MLV reverse transcriptase (Invitrogen) with DNAse I (Ambion) treatment for 30 min. The one-tenth of the produced cDNA was amplified by PCR using Taq DNA polymerase (Invitrogen) and two reporter sequence-specific primers. The PCR products were fluorescently labeled by primer extension with 6-arboxyfluorescein (6-FAM) 5'-labeled reporter sequence-specific primer (2 min at 95 C, 20 s at 68 C and 10 min at 72 C) and these products were digested with 5U of HpaI (New England Biolabs) for 2h at 37 C. The fragments were purified using Qiaquick PCR columns (Qiagen), analyzed on an ABI 3130xL genetic analyzer (Applied Biosystems) with peak positions identified by using a set of X-rhodamine (ROX)-labeled MapMarker1000 molecular weight standards (BioVentures). The raw capillary electrophoresis data was processed using Attagraph software (Attagene).

[5] = molecular target: Nuclear receptor subfamily 1 group I member 2 (Mus musculus) (UniProt O54915); assay: ATG_mPXR_XSP2: Attagene TRANS-FACTORIAL Multi-Species (XSP1) HepG2 Assay for mouse Pregnane X Receptor (PXR) (AID 2283831)
Summary of the method: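 Reporter transcripts were quantified by RT-PCR, FAM primer extension, HpaI digestion and capillary electrophoresis after 24 h of chemical exposure in transiently transfected HepG2 cells carrying chimeric receptor-GAL4 constructs; DMSO served as baseline.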

[6] = molecular target: zebrafish Thyroid Hormone Receptor alpha (TRa), thraa (gene 30670) (UniProt Q98867); assay: ATG_zfTRa_XSP2: Attagene TRANS-FACTORIAL Multi-Species (XSP1) HepG2 Assay for zebrafish Thyroid Hormone Receptor alpha (TRa) (AID 2283832);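 note: actives raise zebrafish TRa-Gal4 reporter transcript above DMSO baseline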
Summary of the method: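 HepG2 cells transiently transfected with multiplexed GAL4-UAS reporter units expressing chimeric NR-Gal4 proteins; 24 h after dosing, reporter mRNA measured by RT-PCR, FAM labelling, HpaI digestion and capillary electrophoresis; gain of signal versus DMSO baseline.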

[7] = system: zebrafish Peroxisome Proliferator-activated Receptor gamma (PPARg), gene 557037; assay: ATG_zfPPARg_XSP2: Attagene TRANS-FACTORIAL Multi-Species (XSP2) HepG2 Assay for zebrafish Peroxisome Proliferator-activated Receptor gamma (PPARg) (AID 2283833);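 note: actives increase reporter signal over DMSO so AC50 reflects activation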
Procedure: as §1, with “receptor.ATG_zfPPARg_XSP2” for “receptor.ATG_mPPARg_XSP2”, “ATG_zfPPARg_XSP2” for “ATG_mPPARg_XSP2”
as §2

[8] = system: turtle Thyroid Hormone Receptor, alpha (TRa), gene 101949057; assay: ATG_trTRa_XSP2: Attagene TRANS-FACTORIAL Multi-Species (XSP1) HepG2 Assay for turtle Thyroid Hormone Receptor, alpha (TRa) (AID 2283834);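 note: hits raise reporter mRNA over the DMSO baseline so AC50 marks activators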
Summary of the method: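 Transfection of HepG2 with multiple reporter transcription units, then chemical dosing for 24 h. Total RNA was reverse-transcribed, reporter sequences PCR-amplified and FAM-labelled, then sized by capillary electrophoresis. DMSO served as baseline.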

[9] = ATG_M_61_XSP2: Attagene TRANS-FACTORIAL Multi-Species (XSP2) HepG2 Assay for M61 Transcription Factor (Internal Marker) (AID 2283835; active = hit-call score of the fitted dose curve at least 0.9, where 1 is the maximum; inactive = score below 0.9;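 note: active means a rise in signal above the DMSO baseline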)
Procedure: ATG_XSP2_multi-species_TRANS is a cell-based, multiplexed assay created by modifying the existing Attagene TRANS-FACTORIAL system to include a panel of nuclear receptors from some or all the following species: human (Homo sapiens), mouse (Mus musculus), frog (Xenopus laevis), zebrafish (Danio rerio), chicken (Gallus gallus), and turtle (Chrysemys picta). The ECOTOX-FACTORIAL format uses HepG2, a human liver cell line, with measurements taken at 24 hours after chemical dosing in a 24-well plate. Xsp2 included 3 nM 6-alpha-fluorotestosterone and 1.5 nM norgestrel to stimulate the androgen receptor.ATG_M_61_XSP2 is one of 29 assay components measured or calculated from the ATG_XSP2_multi-species_TRANS assay. It is designed to make measurements of mRNA induction, a form of inducible reporter, as detected with fluorescence intensity signals by Reverse transcription polymerase chain reaction (RT-PCR) and Capillary electrophoresis technology.This assay endpoint, ATG_M_61_XSP2, was analyzed in the positive analysis fitting direction relative to DMSO as the negative control and baseline of activity. Using a type of inducible reporter, measures of mRNA for gain-of-signal activity can be used to understand the background control at the transcription factor-level as they relate to the gene. Furthermore, this assay endpoint can be referred to as a secondary readout, because this assay has produced multiple assay endpoints where this one serves a background control function. To generalize the intended target to other relatable targets, this assay endpoint is annotated to the background measurement intended target family, where the subfamily is internal marker.
as §2

[10] = system: zebrafish Androgen Receptor (AR), gene 100005148; assay: ATG_zfAR_XSP2: Attagene TRANS-FACTORIAL Multi-Species (XSP2) HepG2 Assay for zebrafish Androgen Receptor (AR) (AID 2283825);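 note: hits raise reporter mRNA above DMSO so AC50 reflects agonist-type gain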
Summary of the method: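 Zebrafish AR–GAL4 chimera transiently expressed with GAL4-UAS reporter in HepG2 cells, co-stimulated with 3 nM 6-alpha-fluorotestosterone and 1.5 nM norgestrel; 24 h dosing, reporter mRNA read by RT-PCR/capillary electrophoresis versus DMSO.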

Chain of mouse Peroxisome Proliferator-activated Receptor gamma (PPARg), Pparg (gene 19016) (P37238 whole entry, looked up): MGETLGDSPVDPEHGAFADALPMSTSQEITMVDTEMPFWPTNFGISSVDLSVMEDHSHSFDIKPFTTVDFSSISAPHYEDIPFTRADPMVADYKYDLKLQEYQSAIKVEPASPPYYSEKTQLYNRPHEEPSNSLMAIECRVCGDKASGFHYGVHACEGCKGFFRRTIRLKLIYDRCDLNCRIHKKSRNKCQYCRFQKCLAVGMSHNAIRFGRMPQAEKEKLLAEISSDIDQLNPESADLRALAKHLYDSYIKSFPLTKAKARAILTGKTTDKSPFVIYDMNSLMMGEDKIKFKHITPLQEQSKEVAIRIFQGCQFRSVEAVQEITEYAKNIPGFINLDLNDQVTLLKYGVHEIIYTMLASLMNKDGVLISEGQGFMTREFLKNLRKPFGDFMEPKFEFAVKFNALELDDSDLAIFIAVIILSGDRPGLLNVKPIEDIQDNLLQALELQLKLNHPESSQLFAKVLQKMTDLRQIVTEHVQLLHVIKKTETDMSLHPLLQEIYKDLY
Chain of zebrafish Thyroid Hormone Receptor alpha (TRa), thraa (gene 30670) (Q98867 whole entry, looked up, the tested form may be a part): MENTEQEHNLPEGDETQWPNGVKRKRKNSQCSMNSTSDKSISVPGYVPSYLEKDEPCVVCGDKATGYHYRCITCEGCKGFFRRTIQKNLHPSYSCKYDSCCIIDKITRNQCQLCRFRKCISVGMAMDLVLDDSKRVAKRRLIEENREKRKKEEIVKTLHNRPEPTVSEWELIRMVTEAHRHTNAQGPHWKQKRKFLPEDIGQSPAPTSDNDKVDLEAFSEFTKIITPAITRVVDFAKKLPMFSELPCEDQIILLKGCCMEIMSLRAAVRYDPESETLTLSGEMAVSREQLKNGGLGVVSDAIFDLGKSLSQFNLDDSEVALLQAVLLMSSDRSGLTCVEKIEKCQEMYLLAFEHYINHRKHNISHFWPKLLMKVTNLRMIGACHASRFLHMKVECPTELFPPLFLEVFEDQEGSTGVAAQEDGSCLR
Chain of Nuclear receptor subfamily 1 group I member 2 (Mus musculus) (O54915 whole entry, looked up, the tested form may be a part): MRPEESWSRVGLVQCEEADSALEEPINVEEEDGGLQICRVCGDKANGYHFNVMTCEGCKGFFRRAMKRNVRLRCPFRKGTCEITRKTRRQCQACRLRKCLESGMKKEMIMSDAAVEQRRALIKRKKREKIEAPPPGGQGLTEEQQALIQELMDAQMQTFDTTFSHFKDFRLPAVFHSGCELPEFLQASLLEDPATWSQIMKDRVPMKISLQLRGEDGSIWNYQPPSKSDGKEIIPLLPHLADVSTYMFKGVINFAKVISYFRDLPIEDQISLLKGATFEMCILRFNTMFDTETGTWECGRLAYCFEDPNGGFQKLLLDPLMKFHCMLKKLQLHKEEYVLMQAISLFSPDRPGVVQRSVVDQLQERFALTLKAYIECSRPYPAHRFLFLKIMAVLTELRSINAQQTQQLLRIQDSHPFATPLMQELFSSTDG
Chain of Peroxisome proliferator-activated receptor gamma (Homo sapiens) (P37231 whole entry, looked up, the tested form may be a part): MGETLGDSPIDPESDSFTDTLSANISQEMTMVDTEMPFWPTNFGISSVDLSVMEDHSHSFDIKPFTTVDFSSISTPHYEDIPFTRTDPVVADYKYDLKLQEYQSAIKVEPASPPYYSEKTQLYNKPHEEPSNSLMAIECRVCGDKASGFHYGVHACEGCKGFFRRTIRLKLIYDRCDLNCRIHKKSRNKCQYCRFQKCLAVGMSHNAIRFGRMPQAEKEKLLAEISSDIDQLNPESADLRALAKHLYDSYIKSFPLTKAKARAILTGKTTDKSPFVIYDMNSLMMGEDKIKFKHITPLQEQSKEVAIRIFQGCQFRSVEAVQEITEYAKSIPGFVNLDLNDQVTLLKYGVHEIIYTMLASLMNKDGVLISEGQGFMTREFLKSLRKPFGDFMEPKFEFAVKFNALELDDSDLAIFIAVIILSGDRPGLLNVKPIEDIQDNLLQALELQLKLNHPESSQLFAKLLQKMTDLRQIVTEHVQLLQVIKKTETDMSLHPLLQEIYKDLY

In the case of `O=c1c(O)c(-c2ccc(O)cc2)oc2cc(O)cc(O)c12`, the AC50 [1] is reported as 2.89 µM (active) and 1.82 µM (active), the AC50 [2] is reported as 1.75 µM (active) and 945 nM (active) and the AC50 [3] is reported as 12.5 µM (active) and 7.02 µM (active). The AC50 [4] was 12 µM (active), the outcome [5] was “inactive” and the outcome [6] was “inactive”. The outcome [7] was “inactive”, the outcome [8] was “inactive” and the outcome [9] was “inactive”.
With `CCCCC(CC)COC(=O)c1ccc(O)cc1` (configuration not stated) the outcome [10] was “inactive”, the AC50 [5] was 56.4 µM (active) and the outcome [6] was “inactive”. The AC50 [7] was 60 µM (active).
In the case of `Cc1cc(=O)oc2cc(N(C)C)ccc12`, the AC50 [2] is reported as 48.9 µM (active), the AC50 [3] is reported as 24.8 µM (active) and 17 µM (active) and the AC50 [4] is reported as 33.5 µM (active) and 27.8 µM (active). For the same compound, the AC50 [5] was 4.03 µM (active) and 6.44 µM (active), the outcome [6] was “inactive” and the outcome [7] was “inactive”. For the same compound, the outcome [8] was “inactive” and the outcome [9] was “inactive”.
In the case of `Clc1ccc(C(c2ccccc2Cl)C(Cl)Cl)cc1` (configuration not stated), the AC50 [2] is reported as 1.34 µM (active) and 1.64 µM (active), the outcome [3] is reported as “inactive” and the outcome [4] is reported as “inactive”. The AC50 [5] was 5.19 µM (active) and 5.09 µM (active), the outcome [6] was “inactive” and the outcome [7] was “inactive”. The outcome [9] was “inactive”.
In the case of `BrCc1cccc(Oc2ccccc2)c1`, the AC50 [2] is reported as 15.7 µM (active) and 10.2 µM (active), the AC50 [3] is reported as 58.6 µM (active) and 35.6 µM (active) and the AC50 [4] is reported as 66.6 µM (active) and 39 µM (active). The AC50 [5] was 27.7 µM (active), the outcome [5] was “inactive” and the outcome [6] was “inactive”. For the same compound, the outcome [7] was “inactive”, the outcome [8] was “inactive” and the outcome [9] was “inactive”.
With `OCc1cccc(Oc2ccccc2)c1` the AC50 [2] was 27.5 µM (active) and 9.21 µM (active), the AC50 [3] was 60.3 µM (active) and 36.7 µM (active) and the AC50 [4] was 40.6 µM (active) and 34.9 µM (active). The AC50 [5] was 57.4 µM (active), the outcome [5] was “inactive” and the outcome [6] was “inactive”. For the same compound, the outcome [7] was “inactive”, the outcome [8] was “inactive” and the outcome [9] was “inactive”.
With `Oc1ccc2cc(SSc3ccc4cc(O)ccc4c3)ccc2c1` the AC50 [1] was 26.3 µM (active), the AC50 [2] was 925 nM (active) and 696 nM (active) and the AC50 [3] was 4.81 µM (active) and 4.29 µM (active). The AC50 [4] was 7.19 µM (active) and 5.11 µM (active), the AC50 [5] was 36.2 µM (active) and 20.8 µM (active) and the AC50 [6] was 156 µM (active). For the same compound, the outcome [6] was “inactive”, the outcome [7] was “inactive” and the AC50 [8] was 26.8 µM (active). For the same compound, the outcome [8] was “inactive” and the outcome [9] was “inactive”.
